Screening results from PubChem BioAssay.
Hits are enriched below; roughly 3.3% of the tested compounds scored in any of these assays.
PI5P4K alpha inh: blocks human PI5P4K alpha kinase activity | AID 652105 | PI5P4Kalpha enzyme, ADP-Glo luminescence, 60 min; active compounds read low | P48426 | max response, % | actives 1.2% (n = 330,000); active = max response of -50% or lower; inconclusive = between -30% and -50%; inactive = -30% or higher; also: value at the top dose of about 77 µM
Target sequence (P48426 whole entry, looked up): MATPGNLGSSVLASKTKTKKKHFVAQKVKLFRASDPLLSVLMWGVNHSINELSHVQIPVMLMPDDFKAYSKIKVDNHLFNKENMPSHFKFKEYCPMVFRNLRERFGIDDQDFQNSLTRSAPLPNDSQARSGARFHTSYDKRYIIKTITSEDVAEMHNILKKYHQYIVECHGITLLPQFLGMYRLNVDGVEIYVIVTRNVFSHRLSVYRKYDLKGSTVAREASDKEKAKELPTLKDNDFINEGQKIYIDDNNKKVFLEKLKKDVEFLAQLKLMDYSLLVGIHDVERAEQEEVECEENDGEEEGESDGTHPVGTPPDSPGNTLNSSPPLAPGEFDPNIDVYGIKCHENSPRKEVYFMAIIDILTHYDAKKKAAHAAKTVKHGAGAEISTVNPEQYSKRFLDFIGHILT
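ADP-Glo luminescence end-point read after a 60 min room-temperature kinase reaction of PI5P4Kalpha plus substrate, initiated with ATP at 5 microM final. Buffer: 0.038 M HEPES pH 7.4, EGTA, 0.1% CHAPS, 5% DMSO.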
PLK1 PBD inh: blocks phosphopeptide binding to human PLK1 polo-box domain. actives 2.8% (n = 360,000). Plk1 PBD binding of FITC phosphopeptide, fluorescence polarization. P53350. Potency, µM, for the others: max response, negative = inhibition, hits mostly inhibitors; also: potency is read from the fitted curve at half-maximal effect; series mostly up to about 57 µM; nearly all actives have a fitted effect of over 65% in size
USP1 inh: inhibitors of human USP1/UAF1 deubiquitinase | Potency, µM (titrated, usually from 57.1 µM), inactives show at the top dose activity change, negative = inhibition, hits mostly inhibitors | actives 0.23% (n = 390,000) | AID 743255 | recombinant USP1/UAF1, Ub-Rhodamine cleavage fluorescence; also: potency is read from the fitted curve at half-maximal effect; nearly all actives have a fitted effect of over 60% in size
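In this screen, compounds sit with the deubiquitinase complex (1nM) for 15 min at room temperature before Ub-Rho is added at 150nM final. Fluorescence rise is then followed for 6 reads every 60 seconds.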
USP2a block: blocks human ubiquitin-specific protease USP2a; Potency, µM (highest dose often 38.3 µM), without a hit: at the top dose activity change, negative = inhibition, most hits filed as inhibitors; USP2 core, Ub-CHOP2 coupled fluorogenic reporter, 485/531; actives 0.01% (n = 330,000); AID 463254;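 also: potency is read from the fitted curve at half-maximal effect; plate controls were DMSO wells for no effect and full inhibition by NEM control for full effect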
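Deubiquitinase activity read as fluorescence (485/531 nm) after Ub-CHOP2 cleavage activates the enterokinase reporter on its substrate; USP2 core 10nM, Ub-CHOP2 and substrate 25nM each, 30min compound preincubation then 60min RT; data normalized to NEM, curves fitted.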
WRN helicase inh: inhibitors of human WRN helicase | WRN helicase unwinding, fluorescent forked duplex, kinetic | actives 0.46% (n = 360,000) | Potency, µM (titrated, usually from 114 µM), without a hit: top-dose activity change, negative = inhibition, hits mostly inhibitors | AID 651768; also: potency is read from the fitted curve at half-maximal effect; nearly all actives have a fitted effect of over 55% in size
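Kinetic fluorescence helicase assay: unwinding of a quenched forked DNA duplex (100 nM final) with 2 mM ATP final raises red fluorescence (525/598 nm). Compounds sat 15 min at room temperature with 20 nM WRN beforehand.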
Numbers without * were called inactive; ? = inconclusive; . = no result shown; [ ] = remark or other dose. Unless noted, calls follow the shape of the dose curve; as a rule, active = well fitted curve in the direction sought with a large enough effect; inconclusive = small, poorly fitted or top-dose-only effect, or another doubt; inactive = no such curve, though single readings can be large; an effect the other way counts as inactive or inconclusive. Unless noted, % is scaled to controls: 0 for no effect and ±100 for the full control effect.

SMILES	PI5P4K alpha inh	PLK1 PBD inh	USP1 inh	USP2a block	WRN helicase inh
CCOC(=O)c1sc(=S)n(-c2ccc(F)c(F)c2)c1N	.	23.8µM*	-13.7%	-0.3%	3.0%
CCN1CCN(c2oc(/C=C/c3ccc(OC)c(OC)c3)nc2C#N)CC1	.	.	-13.1%	.	.
O=C(NCc1cccnc1)c1ccc(Cl)c(S(=O)(=O)N2CCOCC2)c1	1.4	2.7%	-11.0%	3.5%	-11.1%
Nc1nc2n(n1)C(=O)CC(c1ccccc1)N2 (stereo not given)	-1.4	26.7µM*	-19.2%	12.5%	4.5%
COc1ccc(NC(=O)C2Cc3ccccc3CN2C(=O)c2ccco2)cc1 (stereo not given)	4.9	-12.2%	-5.8%	3.8%	-1.6%
COc1ccc(/C=C(\C#N)C(=O)C(C)(C)n2cncn2)cc1	-4.2	13.4µM*	-18.6%	0.8%	10.9%
COc1ccccc1C(c1c(O)nc(SC)[nH]c1=O)c1c(O)nc(SC)[nH]c1=O	-51.3*	?	?	.	-12.7%
O=C(c1ccc2c(c1)N(Cc1ccccc1)C(=O)c1ccccc1S2(=O)=O)N1CCN(c2ccccn2)CC1	.	.	-26.6%	.	.
NS(=O)(=O)c1ccc(SCc2ccccc2)nc1	-1.2	-6.6%	-3.0%	.	-10.1%
COc1ccc(CCNC(=O)CCN2C(=O)C3CC=CCC3C2=O)cc1OC (stereo not given)	-15.0	23.8µM*	1.8%	-0.6%	2.9%
COc1cc(/C=C2\SC(N)=NC2=O)cc(OC)c1	?	13.4µM*	-12.3%	-1.3%	?
CC1(CC(=O)N/N=C/c2cc([N+](=O)[O-])c(O)cc2O)OCCO1	-64.1*	9.47µM*	-22.2%	-2.4%	?
COc1cccc(-n2cc(C(=O)Nc3ccccc3C(N)=O)c3ccccc3c2=O)c1	.	.	10.5%	.	.
CC(C)(C)c1nc2ccccc2c2nnc(SCC(=O)NCc3ccco3)n12	.	-6.1%	-26.3%	-0.6%	-0.8%
COc1ccc(CN2C(=O)/C(=C/c3ccc(-c4ccc(Cl)c(C(=O)O)c4)o3)SC2=S)cc1	.	.	.	3.4%	.
Cc1nn(-c2cccc(C(F)(F)F)c2)c(Cl)c1/C=N/Nc1cccc(C(=O)O)c1	-2.4	23.8µM*	-20.5%	0.6%	-5.8%
COc1cc(-c2noc(-c3ccc(NCC4CCCO4)c([N+](=O)[O-])c3)n2)cc(OC)c1OC (stereo not given)	.	.	-9.6%	.	.
CCOC(=O)c1ccc(NC(=O)c2nn(C)c3c2COc2ccccc2-3)cc1	.	.	-3.0%	.	.
Cc1ccc(CNC(=O)Cn2cc3c(n2)-c2c(oc(C(=O)N4CCOCC4)c2C)CC3)cc1	.	.	-19.1%	.	.
CCn1c(C(=O)N2CCCC(C(=O)N3CCN(c4ccccc4)CC3)C2)cc2sccc21 (stereo not given)	.	.	404.7%	.	.
O=C(CN1C(=O)/C(=C2/SC(=S)N(CCS(=O)(=O)O)C2=O)c2ccccc21)Nc1cccc(Br)c1	-57.1*	26.7µM*	-3.5%	-18.4%	?
CCn1nnnc1NCc1ccc(SC)cc1	5.5	-1.0%	-12.9%	-0.1%	1.0%
COc1ccc(/C=C2\SC(N)=NC2=O)cc1Cl	1.1	0.2%	-25.4%	-8.3%	-14.0%
O=c1[nH]c(/C=C\c2cccc(Cl)c2)nc(O)c1[N+](=O)[O-]	?	-0.3%	-25.7%	3.6%	-15.3%
CCN(CC)c1ccc(/C=C2/C(=O)N(c3ccc([N+](=O)[O-])cc3)N=C2N2CCOCC2)cc1	.	.	.	0.2%	.
SMILES	PI5P4K alpha inh	PLK1 PBD inh	USP1 inh	USP2a block	WRN helicase inh
CC(/C=C1\SC(=S)N(NC(=O)c2ccc(C)cc2)C1=O)=C\c1ccccc1	0.5	-1.2%	-8.2%	0.2%	-15.3%
COc1ccc(N2C3=C(CC4=C2CC(C)(C)CC4=O)C(=O)CC(C)(C)C3)cc1	.	8.44µM*	?	1.3%	-10.8%[57.1 µM]
NC1=NC(=O)C2(COC(c3cccnc3)OC2)S1 (stereo not given)	8.0	33.6µM*	-5.3%	1.6%	2.0%
CN1CCN(C(=O)c2ccc(CSc3ccc(Cl)cc3)cc2)CC1	0.6	-2.7%	-14.8%	4.0%	-7.6%
CC(Oc1cccc(F)c1)c1ccnc2nc(/N=C/N(C)C)nn12 (stereo not given)	-2.0	21.2µM*	-5.8%	1.9%	-13.4%[57.1 µM]
Cc1ccc(-n2ncc3c(N4CCC(C)CC4)ncnc32)cc1C	.	.	-11.2%	.	.
COc1cccc(NC(=O)Nc2ccc3nc(N4CCN(C)CC4)cc(C)c3c2)c1	.	.	-21.8%	.	.
Cc1ccc(NC(=S)Nc2cccc3cnccc23)cc1C	?	26.7µM*	?	-1.9%	-11.7%
CCc1sc(C(=O)Nc2ccc(N3CCOCC3)cc2)cc1C	-0.2	-7.5%	-7.6%	0.1%	4.5%
CCOc1ccccc1Nc1nc(-c2cccc(Cl)c2)c2c(n1)-c1ccccc1OC2	.	.	-16.0%	.	.
Cn1c(SCC(=O)OCc2ccccc2)nnc1-c1ccco1	7.6	-8.2%	-11.6%	1.4%	-14.2%
CCOC(=O)c1ccc2nc(C(F)(F)F)[nH]c(=O)c2c1	-57.2*	26.7µM*	-6.8%	-1.7%	-7.2%
CN(CC(=O)Nc1n[nH]c(=S)s1)S(=O)(=O)c1cccc2cccnc12	-57.0*	29.9µM*	1.9%	4.2%	0.2%
CC1CCCC(NC(=O)CCS(=O)(=O)c2cc3c(cc2Cl)NC(=O)CO3)C1C (stereo not given)	-8.2	26.7µM*	-7.2%	0.2%	-6.4%
O=C(CN1CCOCC1)Nc1ccc2c(c1)OCO2	-7.5	10.6µM*	-20.4%	3.0%	12.2%
Cc1c(N)c(C(C)(C)C)cc(C(C)(C)C)c1[N+](=O)[O-]	25.8	-3.8%	-25.9%	4.4%	-5.1%
C[C@@H]1[C@H](c2ccccc2)Oc2ccc(Cl)cc2S(=O)(=O)N1CC1CCCN1C(=O)OC(C)(C)C (stereo not given in full)	-24.9	23.8µM*	-28.1%	.	-0.8%
S=C(Nc1cccc(Cl)c1)Nc1cccc2cnccc12	-15.7	26.7µM*	-19.2%	0.7%	?
Oc1oc(-c2ccccc2)nc1C=Nc1ccccc1	.	-12.7%	-9.4%	0.4%	-2.8%
CCOC(=O)c1sc(NC(=O)c2ccccc2)cc1C	.	0.8%	-20.1%	3.5%	-2.7%
COc1ccccc1CNC(=O)c1ccccc1C(=O)NC(CC(C)C)C(=O)NCc1ccccc1OC (stereo not given)	3.1	29.9µM*	-29.8%	-1.1%	1.6%
Cc1ccc(NC(=O)Cn2c(=O)oc3cc(S(=O)(=O)N4CCCCCC4)ccc32)cc1Cl	.	.	-6.4%	.	.
COc1ccc(NC(=O)/C(Cl)=C(/Cl)S(=O)(=O)Cc2ccc(C)cc2)cn1	-6.9	21.2µM*	?	5.1%	50.1µM*
Cc1ccc2nc(Nc3ccc(Br)cc3)nc(-c3ccccc3)c2c1	.	.	-26.1%	.	.
CC(=O)Nc1cccc(-c2cc(NC=O)c3ncc(-c4ccc(C(C)=O)cc4)n3c2)c1	-51.4*	-7.8%	.	.	-21.4%
CCOc1ccc(/C=C2\SC(=S)N(CCC(=O)Nc3ccccc3C(=O)O)C2=O)cc1	1.0	23.8µM*	-13.2%	0.5%	3.7%
Cc1cc(C)c(NC(=S)NCCCSC2CCCCC2)c(C)c1	-9.5	23.8µM*	-10.3%	1.3%	-13.2%
COc1ccc(C(=O)/C=C/Sc2nc3ccccc3o2)cc1	2.9	0.752µM*	?	9.2%	?
